# SW480 rereplic – A quantitative high throughput screen for small molecules that induce DNA re-replication in SW480 colon adenocarcinoma cells. SW480 DNA re-replication, Hoechst DNA content imaging, 48 h. Potency, µM (doses to about 46.1 µM), without a hit: at the top dose re-replication activation, actives largely listed as activators. 1.8% of 340,000 active. AID 624297, 2012; further: % of control where 0% means no effect; nearly all actives have a fitted effect of over 55% in size
#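 Hoechst fluorescence of nuclei (405 nm excitation, 500-530 nm emission) measured by plate-scanning imager after 48 hr compound exposure at 37 C; re-replication scored as increased number of nuclei with elevated intensity.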
# KB-3-1 cytotox – qHTS assay for MDR1-selective chemotherapeutics: Primary screen using the parental adenocarcinoma cell KB-3-1; KB-3-1 viability, CellTiter-Glo ATP luminescence, 72 h; Potency, µM (highest dose often 46.1 µM), usual class: cytotoxic; 1.4% of 400,000 active; AID 1347075, 2019; further: on the % scale 0 is the no-effect control and ±100 the full control effect; nearly all actives have a fitted effect of over 60% in size
#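 Cytotoxicity measured as CellTiter-Glo luminescence after 72 h at 37 C. Compound titrations were pinned onto drug-naive KB-3-1 parental adenocarcinoma cells grown in DMEM with 10% FBS, and normalized data fitted to concentration-response curves.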
# MCF10A rerep – A quantitative high throughput screen for small molecules that induce DNA re-replication in MCF 10a normal breast cells. MCF 10A DNA re-replication, Hoechst nuclear intensity, 48 h. Potency, µM (top dose mostly 46.1 µM), for the others: at the highest dose activity, positive = re-replication, usual class: activators. 2.9% of 350,000 active; further: % of control where 0% means no effect; nearly all actives have a fitted effect of over 50% in size
# KB-V1 MDR tox – qHTS assay for MDR1-selective chemotherapeutics: Primary screen using the drug-selected MDR subline cells KB-V1; AID 1347076, 2019; Potency, µM (titrated, usually from 46.1 µM), most hits filed as cytotoxic; 3.4% of 400,000 active; KB-V1 MDR cells viability, CellTiter-Glo, 72 h; further: on the % scale 0 is the no-effect control and ±100 the full control effect; nearly all actives have a fitted effect of over 60% in size
#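 Cells of the MDR subline KB-V1 are plated, dosed with compound at multiple concentrations, and incubated 72 h at 37 degrees C; CellTiter-Glo is then added and luminescence read after 10 min.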
# ELG1 repair inh – qHTS screen for small molecules that inhibit ELG1-dependent DNA repair in human embryonic kidney (HEK293T) cells expressing luciferase-tagged ELG1 | HEK293T ELG1-luciferase reporter, luminescence, 16 h; DNA damage induced by 5-fluorouridine | Potency, µM (highest dose often 46.1 µM), without a hit: at the top dose activity change, negative = inhibition, most hits filed as inhibitors | 2.3% of 330,000 active; further: on the % scale 0 is the no-effect control and ±100 the full control effect; nearly all actives have a fitted effect of over 55% in size
#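 Luminescence from the luciferase reporter, measured 30 min after ONE-Glo reagent at room temperature, was the read-out. Beforehand, 2,000 cells per well were exposed for 16 hr at 37 °C to 5-fluorouridine together with compound or vehicle.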
# Starred values were filed as active, the others as inactive; i = inactive; ? = inconclusive; · = no result shown; [ ] = dose if it differs, or a comment. Sampled rows, rich in hits. Any-hit rate of the full collection: about 8.1%. The call rests on the fitted dose curve; in most records, active means well fitted curve in the direction sought with a large enough effect; inconclusive means small, poorly fitted or top-dose-only effect, or another doubt; inactive means no such curve, though single readings can be large; an effect the other way counts as inactive or inconclusive. Potency means the concentration at half of the fitted maximal effect.
SMILES,SW480 rereplic,KB-3-1 cytotox,MCF10A rerep,KB-V1 MDR tox,ELG1 repair inh
COC(=O)[C@H](Cc1ccccc1)N(Cc1ccccc1)S(=O)(=O)N(Cc1ccccc1)[C@@H](Cc1ccccc1)C(=O)OC,-4%[9.22 µM],?,-1%,i,?
COc1cccc(/C=C/c2nc3ccccc3c(=O)n2-c2ccc(Cl)cc2)c1OC,·,i,·,i,·
Cc1ccc(C(=O)Nc2ccccc2)cc1S(=O)(=O)N1CCCC1,·,?,·,15µM*,·
CCn1c(O)c(/C=N/NC(=O)c2ccncc2)c(=O)[nH]c1=S,1%,i,24%,i,27%
O=C(NC(=O)c1c(F)cccc1F)Nc1cc(Cl)c(OC(F)(F)C(F)C(F)(F)F)cc1Cl (configuration not stated),1%,·,19%,·,·
OCC(CBr)(CBr)CBr,4%,i,18%,i,?
O=c1[nH]c(=S)n(-c2cccc(C(F)(F)F)c2)c(O)c1C=NCCN1CCNCC1,-3%,i,-1%,i,?
COc1ccc(C[C@@H]2c3cc(O)c(OC)cc3CCN2C)cc1O,-2%,i,1%,i,5%
COc1cc(C)c(CN2CCN(c3ccccc3)CC2)cc1C,-13%,i,8%,13µM*,5%
COC(=O)C1=C(C(=O)OC)SC2(S1)C(C(=O)OC)=C(C(=O)OC)Sc1c2ssc1=O,1µM*,?,?,?,·
C=C1CC[C@H](O)C/C1=C/C=C1\CCC[C@]2(C)[C@@H]([C@H](C)CCCC(C)C)CC[C@@H]12,15%,·,24µM*,·,·
CCCCCNc1c(C(=O)OCC)c(=O)[nH]c2ccccc12,-4%[9.22 µM],i,1%,?,?
CSc1cc(-c2ccccc2)n(Cc2c(Cl)cccc2Cl)c(=O)c1C#N,0%,3.3µM*,?,?,?
CC(C)(C)c1cc(O)ccc1O,?,·,30µM*,·,·
CC(C)(O)/C=C/C(=O)C(C)(O)C1C(O)CC2(C)C3CC=C4C(C=C(O)C(=O)C4(C)C)C3(C)C(=O)CC12C (configuration not stated),?,0.18µM*,2.9µM*,0.92µM*,·
O=C(c1ccc2c(c1)OCO2)N1CCC2(CC1)OCCO2,-11%,i,-1%,i,15%
COc1cc(C2c3cc4c(cc3CC3COC(=O)C32)OCO4)cc(OC)c1O (configuration not stated),0.16µM*,i,?,?,·
O=C(C(=O)N1CCOCC1)c1cn(Cc2c(F)cccc2Cl)c2ccccc12,0%,i,-5%,i,27%
O=c1[nH]c2ccccc2n1C1CCN(C(CCc2ccccc2)c2nnnn2Cc2ccccc2)CC1 (configuration not stated),·,?,·,6.5µM*,·
Oc1cccc[c]1[Hg][Cl],?,·,14%,·,·
